# Screening data deposited in PubChem BioAssay by National Center for Advancing Translational Sciences (NCATS).
# Pf growth 48h – Primary qHTS for delayed death inhibitors of the malarial parasite plastid, 48 hour incubation. P. falciparum luciferase growth in erythrocytes, 48 h. Potency, µM (titrated, usually from 28.7 µM), most hits filed as inhibitors. 310,000 compounds, 5.9% hits. AID 504832, 2011
#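 A one-generation exposure of luciferase-tagged malaria parasites in RPMI 1640/Albumax erythrocyte culture, 37 C and 5% CO2. Inhibition is inferred from decreased luminescence after adding detection reagent.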
# Pf growth 96h – Primary qHTS for delayed death inhibitors of the malarial parasite plastid, 96 hour incubation; P. falciparum luciferase reporter growth, 96 h; Potency, µM (titrated, usually from 28.7 µM), actives largely listed as inhibitors; 320,000 compounds, 6.9% hits; AID 504834, 2011
#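 Infected RBCs, 2% Hct / 0.05% parasitemia final; luciferase-reporter P. falciparum; cpd 96 h, 37 C, 5% CO2; luciferase detection reagent; luminescence.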
# AMA1-RON2 inh – qHTS for Inhibitors of AMA1-RON; Towards Development of Antimalarial Drug Lead: Primary Screen | Plasmodium falciparum AMA1 (3D7) - RON2 peptide interaction | AlphaScreen AMA1-biotinylated RON2 peptide binding | Potency, µM (series often up to 58.2 µM), usual class: inhibitors | 360,000 compounds, 0.2% hits | AID 720542, 2013; note: nearly all actives have a fitted effect of over 45% in size
#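 AMA1 (3D7) with his tag at 25 nM final met compounds first, then biotinylated RON2 peptide at 25 nM; detection used donor plus acceptor beads, 10 µg/mL apiece, read by AlphaScreen after 30 min at room temperature.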
# SARS PLP yeast – qHTS of Yeast-based Assay for SARS-CoV PLP | S. cerevisiae expressing SARS-CoV PLpro, growth rescue | 330,000 compounds, 0.19% hits | Potency, µM (highest dose often 32.9 µM), usual class: activators | AID 485353, 2010; calls by dose curve; note: nearly all actives have a fitted effect of over 55% in size
# A number is an active result; i = inactive; ? = inconclusive; nt = no result given; [ ] = remark or other dose. This is a sample that favours compounds with a hit; in the whole collection about 9.4% have one here. Unless noted, calls come from the whole dose curve; as a rule, active = well fitted curve in the direction sought with a large enough effect; inconclusive = small, poorly fitted or top-dose-only effect, or another doubt; inactive = no such curve, though single readings can be large; an effect the other way counts as inactive or inconclusive.
SMILES,Pf growth 48h,Pf growth 96h,AMA1-RON2 inh,SARS PLP yeast
CCN(CC)CCNC(=O)/C(=C\c1cccn1C)NC(=O)c1cccs1,i,1.9µM,i,i
Cc1ccc(C(C)NC(=O)Cc2cccs2)cc1C (centres undefined),i,i,i,i
Cc1c2c(=O)n(-c3nc4ccccc4s3)nc-2cc(O)n1Cc1ccccc1,2.94µM,2.94µM,i,i
COCCn1c(SCC(=O)NCc2ccccc2)nc2ccccc21,i,i,i,i
COC(=O)C1=C(c2ccc(F)cc2OCc2ccccc2)C[C@@H]2CC[C@H]1N2C(=O)NCCOc1ccc(OC)cc1,?,3.29µM,i,i
CC1CCN(c2nc3ccc(C(=O)NCCCN4CCCCC4)cc3s2)CC1,i,i,i,i
S=c1[nH]cnc2scc(-c3ccccc3)c12,?,0.33µM,i,?
C#CCOCCOCCOCCNc1nc(N2CCN(C(=O)[C@H](CCCCN)n3cc(C(N)CC(C)C)nn3)CC2)nc(N2CCN(C(=O)[C@H](CCC(=O)O)n3cc(C(N)[C@H](C)CC)nn3)CC2)n1 (some centres undefined),i,i,i,i
Cc1onc2c(=O)n(-c3ccccc3)nc(-c3ccccc3)c12,?,?,i,i
O=C(c1csc(Nc2ccccc2Cl)n1)N1CCCC1,i,2.33µM,i,i
COc1ccc(/C=N/NC(=O)CSc2ccccn2)cc1OC,i,i,i,i
Cc1ccc(-c2nn(-c3ccccc3)cc2C(=O)N2CCOCC2)cc1,i,2.33µM,i,i
OCC(Cc1ccccc1)NCc1ccccc1C(F)(F)F (centres undefined),i,i,i,i
Cc1cc(OC(C)C(N)=O)nc(-c2ccccc2)n1 (centres undefined),15µM,i,i,i
Cc1ccc(C)c2[nH]c(=O)c(CN(Cc3ccco3)C(=O)Nc3ccccc3)cc12,12µM,?,i,i
CC(C)C(c1nnnn1Cc1cccs1)N1CCN(C2CCCC2)CC1 (centres undefined),i,?,i,i
CCN(CC)c1ccc(NC(=O)COC(=O)C2CCN(c3ccc(C(F)(F)F)cn3)CC2)cc1,i,i,?,i
CCc1ccc(N2CCN(CCNC(=O)Nc3ccc(OC)cc3)CC2)cc1,i,?,i,i
Cc1ccc(CNC(=O)C2CCCN(S(=O)(=O)c3c(C)n[nH]c3C)C2)cc1 (centres undefined),nt,i,i,i
FC(F)Oc1ccc(NC(=S)NCc2nc3ccccc3[nH]2)cc1,i,i,i,i
O=[N+]([O-])c1cccc(/C=C/c2nc3ccc([N+](=O)[O-])cc3[nH]2)c1,2.94µM,2.33µM,i,i
COc1cc2c(cc1NC(=O)C(C)Sc1nc3ccccc3n1C)oc1ccccc12 (centres undefined),11.7µM,7.38µM,i,i
Cc1ccc(NC(=O)Cn2cccc2C2=NC(c3ccccc3)CO2)cc1C (centres undefined),i,?,i,i
COC(=O)c1cc(Br)c(=O)n(CCN2CCCCC2)c1,i,i,i,i
CC(=O)Nc1ccc(S(=O)(=O)NCCC(=O)OCc2csc(CC(=O)Nc3ccccc3C)n2)cc1,12µM,?,i,i
SMILES,Pf growth 48h,Pf growth 96h,AMA1-RON2 inh,SARS PLP yeast
O=C(c1ccc(C(F)(F)F)cc1)C1CCCN(Cc2ccncc2)C1 (centres undefined),11.7µM,i,i,i
Cc1cccc(NC(=O)Cn2c(=O)n(Cc3ccco3)c(=N)c3c4c(sc32)COC(C)(C)C4)c1,nt,8.28µM,i,i
Cc1ccc(S(=O)(=O)N2CCN(c3nc(C)c4c(c3C#N)CC(C)(C)OC4)CC2)cc1,6.6µM,i,i,i
CC(C)NC(=O)N(C)C[C@H]1OCCCC[C@@H](C)Oc2ccc(N(C)C)cc2C(=O)N([C@H](C)CO)C[C@@H]1C,nt,nt,i,nt
Cc1cc(C(=O)Nc2cc(Br)ccc2O)on1,5.2µM,i,i,i
COc1ccc(NC(=O)CN2C3CCC2CC(O)(c2cccnc2)C3)cc1OC (centres undefined),nt,?,i,i
COc1ccc(Br)cc1CN(C)C(=O)c1cc(Cl)c2c(c1)OCCO2,?,i,i,i
Cn1cnnc1SCc1cccc(Br)c1,i,i,i,i
Cc1cccc2cc(C(c3nnnn3C(C)(C)C)N3CCN(C(=O)c4ccco4)CC3)c(=O)[nH]c12 (centres undefined),3.3µM,i,i,i
COc1ccc(CN(CCN(C)C)c2ncccn2)cc1,i,?,nt,nt
Cc1ccc(/C=c2\sc3n(c2=O)CN(c2ccc(Br)cc2)CN=3)o1,i,?,i,i
CCN1CCN(c2nc(-c3cccnc3)nc3ccccc23)CC1,?,nt,i,i
Cc1cccc2c(=O)c(-c3ccc(Cl)cc3)c(NC(=O)c3ccco3)oc12,i,i,i,i
O=C(C1=C[C@H](c2ccc(C(F)(F)F)cc2)C[C@H](OCc2ccc(CO)cc2)O1)N1CCN(Cc2ccc3c(c2)OCO3)CC1,?,3.7µM,i,i
Cc1ccccc1-c1nnc(NC(=O)c2ccc(N3C(=O)CCC3=O)cc2)s1,i,9.28µM,i,i
